These results are taken from article PMC7862700, “An all-to-all approach to the identification of sequence-specific readers for epigenetic DNA modifications on cytosine”.

Holding throughout (test): DAPPL (digital affinity profiling via proximity ligation, sequencing); 10 mM Tris-HCl pH 7.5, 50 mM NaCl, 1 mM DTT, 4% glycerol, room temperature, 30 min; GST-TFs on glutathione beads, 16-mer random dsDNA library, 0.1% formaldehyde crosslink after washing; high values mean tight binding
Holding throughout (conditions): protein: recombinant; tags: N-terminal GST; dsDNA, one strand shown

The target of one assay is T1, FLI1 (Homo sapiens, UniProt Q01543 1-452).
T1 sequence: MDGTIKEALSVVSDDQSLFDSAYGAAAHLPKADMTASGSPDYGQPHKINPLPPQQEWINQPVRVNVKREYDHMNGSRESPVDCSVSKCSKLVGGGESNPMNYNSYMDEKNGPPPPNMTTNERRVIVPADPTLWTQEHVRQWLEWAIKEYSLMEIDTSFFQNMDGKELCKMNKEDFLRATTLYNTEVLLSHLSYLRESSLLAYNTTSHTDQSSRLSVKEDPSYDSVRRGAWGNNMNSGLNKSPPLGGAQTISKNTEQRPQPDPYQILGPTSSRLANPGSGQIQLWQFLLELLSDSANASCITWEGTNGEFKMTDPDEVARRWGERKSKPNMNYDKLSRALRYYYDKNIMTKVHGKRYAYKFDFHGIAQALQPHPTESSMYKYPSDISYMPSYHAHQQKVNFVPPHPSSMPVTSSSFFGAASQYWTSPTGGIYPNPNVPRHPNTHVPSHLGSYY
A digest of the protocol:
(§1)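 Human transcription factors were made in yeast as GST fusions, captured on glutathione beads and barcoded with DNA. With a tag-only sample included, the pool was incubated with 200 nmole of a random double-stranded 16-mer DNA library in Tris/NaCl/DTT/glycerol buffer at room temperature for 30 min, then crosslinked with 0.1% formaldehyde after washing, ligated by proximity, amplified and sequenced. For binding signal, each hexamer's read frequency for a factor is divided by its frequency for the tag-only sample.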

The target in the next assay is T2, ELK1 (Homo sapiens, UniProt P19419 1-428).
T2 sequence: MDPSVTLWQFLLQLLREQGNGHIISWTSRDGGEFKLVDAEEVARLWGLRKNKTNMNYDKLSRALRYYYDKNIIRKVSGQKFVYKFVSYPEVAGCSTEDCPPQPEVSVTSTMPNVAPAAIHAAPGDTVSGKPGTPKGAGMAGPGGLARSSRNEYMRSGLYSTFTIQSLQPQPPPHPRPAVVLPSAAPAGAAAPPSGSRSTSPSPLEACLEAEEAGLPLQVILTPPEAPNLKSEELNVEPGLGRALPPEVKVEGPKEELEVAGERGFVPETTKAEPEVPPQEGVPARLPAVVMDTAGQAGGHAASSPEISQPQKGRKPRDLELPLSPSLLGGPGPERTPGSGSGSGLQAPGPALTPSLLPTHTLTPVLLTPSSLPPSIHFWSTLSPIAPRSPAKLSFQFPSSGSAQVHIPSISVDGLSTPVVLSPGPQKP
The essentials: as §1

The target of the next assay is T3, GABPA (Homo sapiens, UniProt Q06546 1-454).
T3 sequence: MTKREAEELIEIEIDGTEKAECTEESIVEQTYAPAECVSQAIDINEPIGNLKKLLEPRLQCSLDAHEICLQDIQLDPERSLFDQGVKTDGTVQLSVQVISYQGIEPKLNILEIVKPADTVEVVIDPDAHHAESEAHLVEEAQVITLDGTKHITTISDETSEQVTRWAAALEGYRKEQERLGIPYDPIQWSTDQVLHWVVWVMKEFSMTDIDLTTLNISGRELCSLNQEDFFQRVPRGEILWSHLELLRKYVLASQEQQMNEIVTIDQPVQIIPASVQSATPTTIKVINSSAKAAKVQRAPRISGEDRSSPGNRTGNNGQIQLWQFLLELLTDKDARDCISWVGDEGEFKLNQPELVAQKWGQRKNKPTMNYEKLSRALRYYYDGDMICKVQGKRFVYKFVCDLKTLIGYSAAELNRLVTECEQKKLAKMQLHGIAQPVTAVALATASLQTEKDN
A digest of the protocol: as §1

The target of another assay is ELF1 (Homo sapiens, UniProt P32519 1-619). The essentials:
as §1

In the next assay the target is SPI1 (Homo sapiens, UniProt P17947 1-270). A digest of the protocol:
as §1

The target of a further assay is SPIB (Homo sapiens, UniProt Q01892 1-262). The essentials:
as §1

The target of the next assay is T4, FEV (Homo sapiens, UniProt Q99581 1-238).
T4 sequence: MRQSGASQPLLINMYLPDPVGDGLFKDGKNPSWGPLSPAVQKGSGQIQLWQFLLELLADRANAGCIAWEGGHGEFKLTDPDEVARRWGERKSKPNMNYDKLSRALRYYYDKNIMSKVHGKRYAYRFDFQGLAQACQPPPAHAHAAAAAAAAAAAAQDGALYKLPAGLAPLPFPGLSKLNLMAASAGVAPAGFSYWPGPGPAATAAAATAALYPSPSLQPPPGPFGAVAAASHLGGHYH
The essentials:
as §1

Another assay deals with ETV5 (Homo sapiens, UniProt P41161 1-510). The essentials: as §1
ETV5, sequence (P41161 whole entry): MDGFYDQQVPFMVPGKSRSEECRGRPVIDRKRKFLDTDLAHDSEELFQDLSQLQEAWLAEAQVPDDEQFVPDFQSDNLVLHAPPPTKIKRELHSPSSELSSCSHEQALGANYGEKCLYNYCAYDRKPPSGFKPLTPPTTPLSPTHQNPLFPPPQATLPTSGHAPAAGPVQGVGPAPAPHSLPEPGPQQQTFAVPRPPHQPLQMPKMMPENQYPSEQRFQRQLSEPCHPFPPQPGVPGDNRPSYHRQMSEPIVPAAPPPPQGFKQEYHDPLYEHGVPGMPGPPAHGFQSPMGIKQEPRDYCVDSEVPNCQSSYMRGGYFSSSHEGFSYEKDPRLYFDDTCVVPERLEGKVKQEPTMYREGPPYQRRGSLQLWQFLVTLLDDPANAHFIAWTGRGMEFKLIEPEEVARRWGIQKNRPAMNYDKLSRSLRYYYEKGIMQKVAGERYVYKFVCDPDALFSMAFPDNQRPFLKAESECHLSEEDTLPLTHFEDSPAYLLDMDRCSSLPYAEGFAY
For a further assay, the target named is T5, SPIC (Homo sapiens, UniProt Q8N5J4 1-248).
T5 sequence: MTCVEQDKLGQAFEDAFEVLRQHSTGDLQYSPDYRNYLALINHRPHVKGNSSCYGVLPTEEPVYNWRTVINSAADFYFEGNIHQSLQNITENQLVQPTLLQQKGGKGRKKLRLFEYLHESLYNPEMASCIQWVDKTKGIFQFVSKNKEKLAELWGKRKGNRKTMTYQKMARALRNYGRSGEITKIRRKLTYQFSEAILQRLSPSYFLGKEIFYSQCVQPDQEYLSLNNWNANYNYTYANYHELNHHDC
The essentials: as §1

In another assay the target is ELF4 (Homo sapiens, UniProt Q99607 1-663). A digest of the protocol:
as §1

The next assay concerns the target T6, ELK4 (Homo sapiens, UniProt P28324-2 1-405).
T6 sequence: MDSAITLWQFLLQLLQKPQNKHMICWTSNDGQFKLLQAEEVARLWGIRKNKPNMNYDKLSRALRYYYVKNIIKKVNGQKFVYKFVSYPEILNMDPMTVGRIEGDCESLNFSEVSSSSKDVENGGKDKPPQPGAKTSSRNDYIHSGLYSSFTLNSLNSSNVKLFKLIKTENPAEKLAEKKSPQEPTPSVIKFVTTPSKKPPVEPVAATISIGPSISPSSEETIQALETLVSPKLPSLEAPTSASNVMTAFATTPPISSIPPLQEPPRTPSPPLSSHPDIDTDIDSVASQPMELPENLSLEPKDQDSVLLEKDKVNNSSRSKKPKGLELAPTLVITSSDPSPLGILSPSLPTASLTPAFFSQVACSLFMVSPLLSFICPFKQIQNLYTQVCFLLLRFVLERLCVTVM
A digest of the protocol:
as §1

A further assay deals with T7, ETV2 (Homo sapiens, UniProt O00321 1-342).
T7 sequence: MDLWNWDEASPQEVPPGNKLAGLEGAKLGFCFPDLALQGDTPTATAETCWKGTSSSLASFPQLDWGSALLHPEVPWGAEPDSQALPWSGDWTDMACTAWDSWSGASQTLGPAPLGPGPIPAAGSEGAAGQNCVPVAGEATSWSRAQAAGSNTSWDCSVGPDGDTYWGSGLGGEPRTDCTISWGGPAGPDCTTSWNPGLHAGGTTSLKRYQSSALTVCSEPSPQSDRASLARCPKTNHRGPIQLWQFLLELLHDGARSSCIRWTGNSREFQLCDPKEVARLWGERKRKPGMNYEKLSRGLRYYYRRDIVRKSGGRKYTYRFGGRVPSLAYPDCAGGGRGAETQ
The essentials: as §1

The target of a further assay is ETV1 (Homo sapiens, UniProt P50549 1-477). The essentials: as §1
ETV1, sequence (P50549 whole entry): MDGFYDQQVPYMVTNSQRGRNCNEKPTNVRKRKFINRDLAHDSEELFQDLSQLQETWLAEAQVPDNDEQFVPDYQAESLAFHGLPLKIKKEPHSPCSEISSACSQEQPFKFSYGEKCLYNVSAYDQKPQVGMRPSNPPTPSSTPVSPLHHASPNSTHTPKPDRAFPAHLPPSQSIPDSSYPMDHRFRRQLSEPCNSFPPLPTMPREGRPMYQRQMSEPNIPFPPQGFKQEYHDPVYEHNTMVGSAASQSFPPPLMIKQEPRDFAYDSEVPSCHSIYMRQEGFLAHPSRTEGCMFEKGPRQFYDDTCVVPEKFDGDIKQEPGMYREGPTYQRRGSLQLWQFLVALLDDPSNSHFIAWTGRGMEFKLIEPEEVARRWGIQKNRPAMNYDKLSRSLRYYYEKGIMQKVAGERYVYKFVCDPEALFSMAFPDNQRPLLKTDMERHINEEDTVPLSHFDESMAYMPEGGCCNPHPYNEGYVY
In a further assay the target is T8, ERG (Homo sapiens, UniProt P11308 1-479).
T8 sequence: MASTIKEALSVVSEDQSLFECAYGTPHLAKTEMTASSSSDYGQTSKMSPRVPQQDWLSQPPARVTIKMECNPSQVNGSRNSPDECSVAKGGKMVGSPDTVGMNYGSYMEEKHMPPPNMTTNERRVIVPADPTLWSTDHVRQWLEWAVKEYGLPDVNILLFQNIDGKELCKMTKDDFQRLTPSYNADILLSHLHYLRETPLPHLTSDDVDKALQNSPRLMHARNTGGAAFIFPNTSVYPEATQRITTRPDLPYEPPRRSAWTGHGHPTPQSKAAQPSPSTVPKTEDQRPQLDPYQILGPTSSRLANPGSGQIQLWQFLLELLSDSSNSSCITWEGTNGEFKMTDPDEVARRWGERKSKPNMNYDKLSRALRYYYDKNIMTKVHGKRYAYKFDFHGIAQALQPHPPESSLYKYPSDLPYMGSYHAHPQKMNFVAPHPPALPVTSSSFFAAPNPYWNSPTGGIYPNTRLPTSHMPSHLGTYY
The essentials: as §1

The target of another assay is T9, EHF (Homo sapiens, UniProt Q9NZC4 1-300).
T9 sequence: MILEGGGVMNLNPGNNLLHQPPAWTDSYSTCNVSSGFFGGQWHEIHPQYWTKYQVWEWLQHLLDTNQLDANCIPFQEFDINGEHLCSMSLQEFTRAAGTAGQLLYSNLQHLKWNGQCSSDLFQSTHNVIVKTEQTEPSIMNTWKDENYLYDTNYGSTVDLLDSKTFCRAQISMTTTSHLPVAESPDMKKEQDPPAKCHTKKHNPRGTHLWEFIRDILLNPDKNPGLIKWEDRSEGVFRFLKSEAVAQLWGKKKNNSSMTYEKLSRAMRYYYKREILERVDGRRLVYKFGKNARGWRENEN
The essentials: as §1

In the next assay the target is T10, ELK3 (Homo sapiens, UniProt P41970 1-407).
T10 sequence: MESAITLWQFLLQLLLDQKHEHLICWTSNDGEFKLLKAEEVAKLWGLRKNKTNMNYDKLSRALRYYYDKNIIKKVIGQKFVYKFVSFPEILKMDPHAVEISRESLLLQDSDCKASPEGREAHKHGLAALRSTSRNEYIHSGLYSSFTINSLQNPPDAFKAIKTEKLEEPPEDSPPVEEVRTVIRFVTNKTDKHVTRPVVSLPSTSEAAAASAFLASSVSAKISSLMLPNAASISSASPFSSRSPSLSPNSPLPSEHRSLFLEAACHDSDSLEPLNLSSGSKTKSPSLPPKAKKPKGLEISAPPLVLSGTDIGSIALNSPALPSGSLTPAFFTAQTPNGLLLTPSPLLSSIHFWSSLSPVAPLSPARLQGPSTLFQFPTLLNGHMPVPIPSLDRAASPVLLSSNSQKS
A digest of the protocol:
as §1

ELF1, sequence (P32519 whole entry): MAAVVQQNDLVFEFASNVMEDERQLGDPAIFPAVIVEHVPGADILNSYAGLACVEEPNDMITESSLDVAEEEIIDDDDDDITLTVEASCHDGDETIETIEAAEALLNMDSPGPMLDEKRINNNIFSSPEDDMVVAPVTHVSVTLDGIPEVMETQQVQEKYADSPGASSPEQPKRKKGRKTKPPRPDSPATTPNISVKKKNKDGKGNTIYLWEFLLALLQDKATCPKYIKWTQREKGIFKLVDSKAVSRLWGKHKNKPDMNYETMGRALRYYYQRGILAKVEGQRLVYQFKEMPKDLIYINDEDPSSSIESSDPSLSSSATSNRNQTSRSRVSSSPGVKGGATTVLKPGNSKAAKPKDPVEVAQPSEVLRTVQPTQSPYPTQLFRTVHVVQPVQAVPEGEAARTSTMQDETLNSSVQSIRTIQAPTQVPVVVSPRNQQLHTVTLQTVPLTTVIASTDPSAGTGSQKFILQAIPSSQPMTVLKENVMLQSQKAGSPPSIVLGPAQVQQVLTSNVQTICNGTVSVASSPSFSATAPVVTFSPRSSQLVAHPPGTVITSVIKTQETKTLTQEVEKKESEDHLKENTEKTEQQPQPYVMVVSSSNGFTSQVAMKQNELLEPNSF
SPIB, sequence (Q01892 whole entry): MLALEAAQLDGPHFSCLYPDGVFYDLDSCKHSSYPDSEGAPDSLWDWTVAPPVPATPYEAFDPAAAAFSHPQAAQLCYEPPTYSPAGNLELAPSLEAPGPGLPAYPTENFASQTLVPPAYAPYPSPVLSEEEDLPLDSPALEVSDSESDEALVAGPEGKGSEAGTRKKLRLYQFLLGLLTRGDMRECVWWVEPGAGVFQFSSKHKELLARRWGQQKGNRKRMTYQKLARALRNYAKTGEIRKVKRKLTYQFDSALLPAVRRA
ELF4, sequence (Q99607 whole entry): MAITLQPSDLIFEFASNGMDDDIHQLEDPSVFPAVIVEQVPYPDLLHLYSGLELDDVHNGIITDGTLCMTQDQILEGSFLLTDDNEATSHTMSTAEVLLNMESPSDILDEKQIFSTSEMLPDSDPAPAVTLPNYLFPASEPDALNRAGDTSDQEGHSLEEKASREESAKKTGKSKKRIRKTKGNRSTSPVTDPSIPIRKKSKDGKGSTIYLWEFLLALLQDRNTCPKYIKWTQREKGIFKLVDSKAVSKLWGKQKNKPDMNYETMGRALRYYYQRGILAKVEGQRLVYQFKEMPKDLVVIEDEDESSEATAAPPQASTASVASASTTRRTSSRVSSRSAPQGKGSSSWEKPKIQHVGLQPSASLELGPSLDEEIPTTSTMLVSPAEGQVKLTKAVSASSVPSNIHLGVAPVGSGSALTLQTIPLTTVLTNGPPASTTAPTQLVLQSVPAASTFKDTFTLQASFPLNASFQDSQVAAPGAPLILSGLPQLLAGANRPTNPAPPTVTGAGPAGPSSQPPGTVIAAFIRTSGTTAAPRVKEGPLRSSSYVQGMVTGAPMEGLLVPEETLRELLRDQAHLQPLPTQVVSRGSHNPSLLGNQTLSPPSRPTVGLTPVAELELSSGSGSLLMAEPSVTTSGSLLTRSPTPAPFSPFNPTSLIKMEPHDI

Turning to GTTTGG, the binding signal was 1.07 fold enrichment (6-mer frequency, TF over GST control) with FLI1; 1.07 fold enrichment (6-mer frequency, TF over GST control) with ELK1; 1.04 fold enrichment (6-mer frequency, TF over GST control) with GABPA; 1.05 fold enrichment (6-mer frequency, TF over GST control) in the assay with ELF1; 1.01 fold enrichment (6-mer frequency, TF over GST control) in the assay with SPI1; 1.1 fold enrichment (6-mer frequency, TF over GST control) with SPIB. Further, the binding signal in the assay with FEV was 1.06 fold enrichment (6-mer frequency, TF over GST control); in the assay with ETV5, 1.03 fold enrichment (6-mer frequency, TF over GST control); with SPIC, 1.24 fold enrichment (6-mer frequency, TF over GST control); with ELF4, 1.03 fold enrichment (6-mer frequency, TF over GST control); with ELK4, 1.08 fold enrichment (6-mer frequency, TF over GST control); with ETV2, 1.06 fold enrichment (6-mer frequency, TF over GST control). Further, the binding signal with ETV1 is 1.07 fold enrichment (6-mer frequency, TF over GST control).

In the case of ACACTG, the binding signal was 1.08 fold enrichment (6-mer frequency, TF over GST control) with FLI1; 1.13 fold enrichment (6-mer frequency, TF over GST control) with ELK1; 1.13 fold enrichment (6-mer frequency, TF over GST control) with GABPA; 1.07 fold enrichment (6-mer frequency, TF over GST control) with ERG; 1.09 fold enrichment (6-mer frequency, TF over GST control) in the assay with ELF1; 1.11 fold enrichment (6-mer frequency, TF over GST control) with EHF. Also, the binding signal in the assay with SPI1 was 1.07 fold enrichment (6-mer frequency, TF over GST control); with SPIB, 1.04 fold enrichment (6-mer frequency, TF over GST control); with ELK3, 1.04 fold enrichment (6-mer frequency, TF over GST control); with FEV, 1.01 fold enrichment (6-mer frequency, TF over GST control); in the assay with ETV5, 1.07 fold enrichment (6-mer frequency, TF over GST control); in the assay with SPIC, 1.3 fold enrichment (6-mer frequency, TF over GST control). Further, the binding signal is 1.03 fold enrichment (6-mer frequency, TF over GST control) in the assay with ELF4; 1.14 fold enrichment (6-mer frequency, TF over GST control) with ELK4; 1.04 fold enrichment (6-mer frequency, TF over GST control) in the assay with ETV2; 1.15 fold enrichment (6-mer frequency, TF over GST control) in the assay with ETV1.
